Among the data in PubChem BioAssay (NCATS) are Potency values, retold here.

Inconclusive results are not listed. Active and inactive are the calls of the source. Calls come from the whole dose curve; as a rule, active = well fitted cell-killing curve with a large enough effect; inconclusive = small, poorly fitted or top-dose-only effect, or effect the other way; inactive = no such curve, though single readings can be large or run the other way.
Potency is the fitted concentration of half-maximal effect.

This experiment in a line: Quantitative High-Throughput drug screen in 47 multiple myeloma cell lines against the NCATS MIPE library collection: U266_ATCC cell viability assay (AID 1919864). Note: nearly all actives have a fitted effect of over 35% in size. The settings on record: U266 myeloma viability, CellTiter-Glo ATP luminescence, 48 h; series mostly up to 45.8 µM. From the text: PI: Beverly A. Mock Ph.D.
Laboratory of Cancer Biology and Genetics,
Center for Cancer Research, National Cancer Institute,
National Institute of Health, Bethesda, Maryland
Drug resistance and disease progression are common in multiple myeloma (MM) patients, underscoring the need for new therapeutic combinations. […] We hypothesized that effective combinations would reduce MYC expression and enhance p16 activity. […] These preclinical data identify potentially useful drug combinations for evaluation in drug-resistant MM and reveal potential mechanisms of combined drug sensitivity.
Described herein is the primary MIPE qHTS used to cherrypick compounds. Validated compounds were then further tested for potential synergistic activiy.
[1] Peat TJ, Gaikwad SM, Dubois W, Gyabaah-Kessie N, Zhang S, Gorjifard S, Phyo Z, Andres M, Hughitt VK, Simpson RM, Miller MA, Girvin AT, Taylor A, Williams D, D'Antonio N, Zhang Y, Rajagopalan A, Flietner E, Wilson K, Zhang X, Shinn P, Klumpp-Thomas C, McKnight C, Itkin Z, Chen L, Kazandijian D, Zhang J, Michalowski AM, Simmons JK, Keats J, Thomas CJ, Mock BA. Drug combinations identified by high-throughput screening promote cell cycle transition and upregulate Smad pathways in myeloma. Cancer Lett. 2023 Aug 1;568:216284. doi: 10.1016/j.canlet.2023.216284. Epub 2023 Jun 24. PMID: 37356470; PMCID: PMC10408729.
SEQUENCE No. (e.g., 1, 2, 3, etc.); […] (e.g., Cells, Incubation, Reagent, etc.); VALUE and DESCRIPTION.
1; Cells; 5 uL; white, solid bottom 1536-well Greiner assay plate.
2; Compounds; 23 nL; Kalypsis pin tool (Wako USA) equipped with a 1536-well pin head to transfer to the assay plates.
3; Incubation; 48 hours; 37C incubation.
4; Reagent;5uL; CellTiter Glo (Promega).
5; Detector; 425V; Luminescence; Viewlux PerkinElmer.
NOTES (numbers refer to Sequence numbers above)
1. The cell-based screening methods employed in this study were like those previously published. Briefly, the corresponding myeloma cell lines were screened in 1,536-well plates with 500 cells, 5-uL per well for inhibition of cell viability (assessed by measuring ATP levels with CellTiterGlo).
2. NCATS MIPE 4.0 library of approved and investigational drugs were added using the Kalypsis pin tool. Wells treated with DMSO only for 100% viability and media only for 0% viability were used as controls.
3. The assay plates were covered and incubated for 48 hours in a 37C, 5% CO2 incubator with controlled humidity.
4. After 48 hours, CellTilter-GloTM luminescent substrate mix (Promega) reagent was added to the assay plate and plates we incubated for 5 min at room temperature.
5. Signal was measured as median relative luminescence units on a ViewLux (PerkinElmer) multiplate reader.
[1] Heske CM, Davis MI, Baumgart JT, Wilson K, Gormally MV, Chen L, Zhang X, Ceribelli M, Duveau DY, Guha R, Ferrer M, Arnaldez FI, Ji J, Tran HL, Zhang Y, Mendoza A, Helman LJ, Thomas CJ. Matrix Screen Identifies Synergistic Combination of PARP Inhibitors and Nicotinamide Phosphoribosyltransferase (NAMPT) Inhibitors in Ewing Sarcoma. Clin Cancer Res. 2017 Dec 1;23(23):7301-7311. doi: 10.1158/1078-0432.CCR-17-1121. Epub 2017 Sep 12. PMID: 28899971; PMCID: PMC6636827.
For orientation: Cellular ATP, detected with luciferase, serves as a proxy for viable cell number.
For the compound `c1cc(OCCN2CCCCC2)cc(-c2n[nH]c3ccc(-c4ncn[nH]4)cc23)c1`, the Potency is 18.7 µM (active).
Regarding `NC1(C(=O)N[C@@H](CCO)c2ccc(Cl)cc2)CCN(c2ncnc3[nH]ccc23)CC1`, the Potency is 13.2 µM (active).
As to `Cc1cc(NC(=O)Nc2ccc(N(C)C)cc2)c2cc(F)cc(F)c2n1`, the Potency entry is “inactive”.
For the compound `CN(C)c1ccccc1CN1CCCN(Cc2ccccc2N(C)C)C1c1ccncc1`, the Potency is 14.8 µM (active).
The figure for `CC(C)n1c(C=C[C@H](O)C[C@H](O)CC(=O)O)c(-c2ccc(F)cc2)c2ccccc21` is 4.18 µM (active); for `CC(C)N(CCCNC(=O)Nc1ccc(C(C)(C)C)cc1)C[C@H]1O[C@@H](n2cc(Br)c3c(N)ncnc32)[C@H](O)[C@H]1O` it is 20.9 µM (active); for `CCC(c1ccc(O)cc1)C(CC)c1ccc(O)cc1` (stereo not given) it is 3.32 µM (active).
In the case of `COC(=O)N1CCN(Cc2cccc(NC(=O)Nc3ccc(C)nc3)c2F)CC1`, the Potency entry is “inactive”.
On to `c1ccc(CNc2nc(N3CCOc4ccccc43)nc3c2CCCC3)cc1`, for which the Potency result was “inactive”.
With `CCCCCOC(=O)Nc1nc(=O)n([C@@H]2O[C@H](C)[C@@H](O)C2O)cc1F` (stereo not given in full), the Potency entry is “inactive”.
Take `O=C(CC12CC3CC(CC(C3)C1)C2)Nc1cccc2nc(NCCNCCO)ccc12`: the Potency is 23.5 µM (active).
Consider `O=C(Nc1ncc(SCCN2CCCC2)s1)[C@]1(c2ccc(S(=O)(=O)C3CC3)cc2)C[C@@H]1C1CCCCC1`, for which the Potency is 8.33 µM (active).
The figure for `Cc1ccc(C(=O)N(CCCN)[C@@H](c2oc3cc(Cl)ccc3c(=O)c2Cc2ccccc2)C(C)C)cc1` is 20.9 µM (active).
Consider `CN[C@@H]1CN(c2ccc3c(=O)c(C(=O)O)cn(-c4nccs4)c3n2)C[C@@H]1OC`, for which the Potency is 8.12 µM (active).
As to `C[C@]12C=CC(=O)C=C1CC[C@@H]1[C@@H]2[C@@H](O)C[C@@]2(C)[C@@H]1CC[C@]2(O)C(=O)CO`, the Potency entry was “inactive”.
Regarding `CCC(=C(c1ccc(O)cc1)c1ccc(OCCNC)cc1)c1ccccc1`, the Potency is 29.6 µM (active).
The entry for `CN(C)c1nc(Cc2ccc(NC(=O)c3ccc(C(F)(F)F)cc3)cc2)nc(N(C)C)c1CC(=O)O` is “inactive”.
Take `Fc1ccc(C(c2ccc(F)cc2)N2CCN(CC=Cc3ccccc3)CC2)cc1`: the Potency result was “inactive”.
In the case of `CC(C)(O)CC(=O)NCCn1ccc2ncnc(Nc3ccc(Oc4cccc(C(F)(F)F)c4)c(Cl)c3)c21`, the Potency is 16.6 µM (active).
For `CCCCCCCCCCCCCC(=O)N[C@H](CO)[C@H](O)c1ccc([N+](=O)[O-])cc1`, the Potency result was “inactive”.
For the compound `CC1=C(CC(=O)O)c2cc(F)ccc2C1=Cc1ccc(S(C)=O)cc1` (stereo not given), the Potency is 1.18 µM (active).
Consider `CN1CCC(COc2cnc(-c3cccc(Cn4nc(-c5cccc(C#N)c5)ccc4=O)c3)nc2)CC1`, for which the Potency was 20.9 µM (active).
Turning to `Cn1c(=O)c(Oc2ccc(F)cc2F)cc2cnc(NC3CCOCC3)nc21`, the Potency entry is “inactive”.
On to `CN1C(=O)C[C@H](C(=O)N[C@@H](Cc2cnc[nH]2)C(=O)N2CCC[C@@H]2C(N)=O)NC1=O`, for which the Potency result is “inactive”.
On to `CNc1nc(-c2ccc3c(N)n[nH]c3c2)cc(N2C[C@@H](C(=O)NC3CCCCC3)CC[C@@H]2C)n1`, for which the Potency is 16.6 µM (active).
As for `Nc1nc(Cl)nc2c1ncn2[C@@H]1O[C@H](CO)[C@@H](O)[C@H]1F`, the Potency is 1.48 µM (active).
Consider `COc1ccc(-c2cc(=O)c3c(O)cc(O[C@@H]4O[C@H](CO[C@@H]5O[C@@H](C)[C@H](O)[C@@H](O)[C@@H]5O)[C@@H](O)[C@H](O)[C@@H]4O)cc3o2)cc1O`, for which the Potency was 18.7 µM (active).
The figure for `COc1cc2c(cc1OC)CC(=O)N(CCCN(C)C[C@H]1Cc3cc(OC)c(OC)cc31)CC2` is 16.6 µM (active); for `CN1CC(=O)NC1=NC(=O)Nc1cccc(Cl)c1` it is 20.9 µM (active); for `NS(=O)(=O)c1cc(Cl)c(Cl)c(S(N)(=O)=O)c1` it is “inactive”.
In the case of `O=C(O)CCNc1cc(N2CCc3ccccc3CC2)nc(-c2ccccn2)n1`, the Potency result is “inactive”.
The figure for `COc1ccc2ccc(=O)oc2c1CC=C(C)C` is 13.2 µM (active); for `CC1(C)[C@H]2CC[C@]3(C)[C@@H](C(=O)C=C4[C@@H]5C[C@@](C)(C(=O)O)CC[C@]5(C)CC[C@]43C)[C@@]2(C)CC[C@@H]1O` it is “inactive”.
With `CC(C)(F)C[C@H](N[C@@H](c1ccc(-c2ccc(S(C)(=O)=O)cc2)cc1)C(F)(F)F)C(=O)NC1(C#N)CC1`, the Potency entry is “inactive”.
For `O=C(CCCN1CCN(c2ccc(F)cc2)CC1)NC1c2ccccc2CSc2ccccc21` (stereo not given), the Potency was 20.9 µM (active).
As to `CC[C@H](C)C(=O)O[C@H]1C[C@H](O)C=C2C=C[C@H](C)[C@H](CC[C@@H](O)C[C@@H](O)CC(=O)O)[C@H]21`, the Potency entry was “inactive”.
Turning to `C[C@@H](NC(=O)c1ncnc(N)c1Cl)c1ncc(C(=O)Nc2cc(C(F)(F)F)c(Cl)cn2)s1`, the Potency was 26.4 µM (active).
For `O=C(O)Cc1cccc(OCCCN(Cc2cccc(C(F)(F)F)c2Cl)CC(c2ccccc2)c2ccccc2)c1`, the Potency result is “inactive”.
Take `Nc1ncnc2c1c(-c1cccc(OCc3ccccc3)c1)cn2C1CC(CN2CCC2)C1` (stereo not given): the Potency was 16.6 µM (active).
As for `CNC1[C@H](O)C(O[C@@H]2C(O)C(O[C@H]3O[C@H]([C@@H](C)NC)CC[C@H]3N)[C@@H](N)C[C@H]2N)OC[C@]1(C)O` (stereo not given in full), the Potency entry was “inactive”.
